High-throughput results from PubChem BioAssay.
ERAP1 HTS inh: blocks human ERAP1 aminopeptidase activity; Q9NZ08; inhibition, % at 10.7 µM; recombinant ERAP1, Leu-AMC fluorescence, 60 min; 340,000 compounds, 0.15% hits;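 active = mean replicate inhibition of at least 30%, or all replicates individually reaching that 30% level; inactive = mean below 30% and not every replicate reaching it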;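 also: 0% = neutral control wells and 100% = L-leucinethiol positive control wells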
Target sequence (Q9NZ08 whole entry, looked up): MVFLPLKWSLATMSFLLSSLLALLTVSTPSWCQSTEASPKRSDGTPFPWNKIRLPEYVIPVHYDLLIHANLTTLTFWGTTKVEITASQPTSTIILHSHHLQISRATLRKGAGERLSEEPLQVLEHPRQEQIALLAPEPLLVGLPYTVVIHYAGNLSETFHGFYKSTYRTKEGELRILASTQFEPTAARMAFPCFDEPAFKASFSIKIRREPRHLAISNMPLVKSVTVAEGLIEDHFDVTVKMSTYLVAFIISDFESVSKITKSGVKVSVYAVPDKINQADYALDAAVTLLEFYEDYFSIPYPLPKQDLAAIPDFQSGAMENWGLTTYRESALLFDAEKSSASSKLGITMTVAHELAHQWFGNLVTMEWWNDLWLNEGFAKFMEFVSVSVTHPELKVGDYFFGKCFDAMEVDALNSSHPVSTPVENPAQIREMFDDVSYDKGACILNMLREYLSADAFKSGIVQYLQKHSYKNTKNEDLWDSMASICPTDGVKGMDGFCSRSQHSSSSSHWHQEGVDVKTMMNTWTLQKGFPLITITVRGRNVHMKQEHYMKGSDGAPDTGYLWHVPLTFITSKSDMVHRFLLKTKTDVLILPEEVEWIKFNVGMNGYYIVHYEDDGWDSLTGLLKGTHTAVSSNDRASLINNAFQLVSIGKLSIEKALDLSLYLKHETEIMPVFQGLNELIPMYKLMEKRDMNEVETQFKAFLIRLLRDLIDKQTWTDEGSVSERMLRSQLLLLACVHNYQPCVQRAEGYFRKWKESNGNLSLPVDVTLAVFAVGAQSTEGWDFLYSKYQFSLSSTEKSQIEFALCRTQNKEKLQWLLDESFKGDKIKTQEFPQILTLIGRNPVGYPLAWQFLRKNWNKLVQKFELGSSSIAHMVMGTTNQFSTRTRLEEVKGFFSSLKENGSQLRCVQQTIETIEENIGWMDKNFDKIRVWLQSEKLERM
MLL AF4-AF9 inh: blocks AF4 peptide binding to human AF9; AlphaScreen, biotin-AF4 peptide binding to FLAG-AF9; P42568; inhibition, % at 10 µM; AID 651704; 350,000 compounds, 0.47% hits;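 active = every replicate reaching a set inhibition limit, whatever the replicate mean, cut at about 25% in these data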;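 also: 0% = plate neutral control median and 100% = total signal loss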
GSIS activator: GLuc luminescence reporter in INS-1E cells, primary screen for activators of glucose-dependent secretion of insulin. INS-1E GLuc reporter insulin secretion, 2-3 h. activation, % at 16.6 µM. 370,000 compounds, 0.61% hits;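 active = lowest replicate activation of at least 40%, so every replicate reaches that level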;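 also: 0% = median of neutral control wells and 100% = median of IBMX positive control wells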
RAD52 inh: inhibitors of human RAD52 DNA annealing; inhibition, % at 18.7 µM; 360,000 compounds, 0.46% hits; recombinant RAD52 DNA annealing, FRET fluorescence; P43351;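 active = every replicate showing at least 50% inhibition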
PGC1a acetyl inh: lowers PGC1a acetylation signal in U2OS cells. AlphaScreen anti-acetyl-lysine; with virally co-expressed GCN5 acetyltransferase. inhibition, % at 15.6 µM. 350,000 compounds, 0.17% hits. AID 651687;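 active = every replicate shows inhibition of at least 40%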;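 also: 0% = neutral control wells and 100% = positive control wells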
RAD54 branch: RAD54 (human) branch migration inhibition; Q92698; RAD54 Holliday junction branch migration, FAM/BHQ fluorescence; inhibition, % at 10.4 µM; 360,000 compounds, 0.14% hits; AID 602329;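 active = mean normalized replicate activity at least 40 and at least half of replicates scoring 40 or more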;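 also: 0% = median of neutral control wells and 100% = median of positive control wells; inhibitors cause a drop in the FAM fluorescence signal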
* hit, by the source's call; . = not tested or not shown; ! = a repeat was not active. Compounds with a hit are over-represented: about 1.4% of the library has one in this group of screens.

SMILES | ERAP1 HTS inh | MLL AF4-AF9 inh | GSIS activator | RAD52 inh | PGC1a acetyl inh | RAD54 branch
Cc1oc2c(c(C)cc3oc(=O)c(CC(=O)N[C@H](C(=O)O)C(C)C)c(C)c32)c1C | 35* | -3 | -6 | -10 | . | 15
C[C@@H]1CCCCO[C@H](CN(C)C)[C@H](C)CN([C@@H](C)CO)C(=O)c2cc(NC(=O)Nc3ccc(C(F)(F)F)cc3)ccc2O1 | 1 | 5 | -8 | 23 | 6 | 13
CCCN1C[C@@H](C)[C@@H](OC)CN(C)C(=O)c2cc(NC(=O)C3CC3)ccc2OC[C@H]1C | 2 | -1 | 13 | 1 | 19 | 5
C[C@@H]1CCCCO[C@H](CN(C)CC2CC2)[C@H](C)CN([C@@H](C)CO)C(=O)c2cc(NC(=O)Nc3ccc(C(F)(F)F)cc3)ccc2O1 | . | . | -25 | . | 6 | -22
C[C@H]1CCCCO[C@H](CN(C)CC2CCCCC2)[C@@H](C)CN([C@@H](C)CO)C(=O)c2cc(NC(=O)c3ccccc3)ccc2O1 | 1 | 0 | -8 | -178 | -3 | 9
COc1ccc2c3c(n(C)c2c1)[C@H](CO)N(C(=O)C1CC1)CC31CN(Cc2ccccc2OC)C1 | 0 | 29* | 14 | 17 | 4 | .
COc1ccc2c3c([nH]c2c1)[C@@H](CO)N(Cc1ccc(F)cc1)CC31CN(C(=O)NC(C)C)C1 | . | -3 | -1 | . | 0 | .
O=[N+]([O-])c1ccc2c(c1Nc1ccccc1)=NC1(CCCCC1)N=2 | . | . | . | . | 4 | 6
CCN1CCN(c2ccc(S(=O)(=O)N3CCCCC3)cc2NC(=O)c2cc3ccccc3o2)CC1 | 2 | 11 | 46* | -9 | . | 1
CO[C@@H]1CN(C)C(=O)c2cc(NS(=O)(=O)c3ccc(C)cc3)ccc2OC[C@@H](C)NC[C@@H]1C | 1 | 0 | 15 | -3 | -7 | -5
Cc1ccc(S(=O)(=O)N[C@@H]2C=C[C@H](CC(=O)NC3CCCCC3)O[C@@H]2CO)cc1 | -3 | 0 | 5 | 5 | -13 | -3
O=[N+]([O-])c1ccc(Oc2cccc(F)c2)c2ccncc12 | . | . | . | . | 71* | .
C[C@@H]1CCCCO[C@H](CN(C)C(=O)c2ccccc2)[C@H](C)CN([C@H](C)CO)C(=O)c2cc(NS(C)(=O)=O)ccc2O1 | . | . | 2 | . | 8 | .
COc1ccc2c3c(n(C)c2c1)[C@H](CO)N(Cc1ccncc1)CC31CCN(C(=O)C2CCCCC2)CC1 | -3 | 31* | 13 | -97 | . | .
CN(C)CCNc1ccc(-c2nn(C)c(=O)c3ccccc23)cc1[N+](=O)[O-] | -2 | 4 | 0 | -16 | . | .
CCOC(=O)N(C)[C@H]1C[C@H]2c3cc(-c4ccccc4C)ccc3CCN2C[C@H]1[C@H](C)O | -1 | . | -44 | 8 | . | .
O=C(C[C@H]1CC[C@@H]2[C@H](COC[C@H](O)CN2S(=O)(=O)c2ccccc2)O1)NCCN1CCCC1 | -1 | 2 | 0 | 3 | . | .
COc1ccccc1-c1ccc(C2[C@@H]3CN(S(=O)(=O)c4ccccc4)C[C@H]2N3)cc1 (stereo partly drawn) | . | . | -9 | 55* | -1 | .
COc1ccccc1S(=O)(=O)N[C@@H]1CC[C@@H](CC(=O)NCc2cc(F)cc(F)c2)O[C@@H]1CO | -2 | -3 | 3 | 1 | 3 | .
Cc1ccc(-c2cnc3cccnn23)cc1F | 18 | -10 | 46* | -1 | 7 | 3
COCCNC(=O)C[C@@H]1CC[C@@H]2[C@@H](COc3ccc(NC(C)=O)cc3C(=O)N2C)O1 | . | . | 6 | . | 6 | -2
O=C1O[C@@H](c2ccccc2)[C@@H](c2ccccc2)N2[C@@H](c3ccc(OCCO)cc3)[C@]3(C(=O)Nc4ccc(C#CCCO)cc43)[C@@H](C(=O)N3CCN(c4ncccn4)CC3)[C@H]12 | 1 | 1 | . | 52* | 4 | -1
CNCCCNC(=O)c1ccc(/C=N/O)nc1 | 0 | -2 | 7 | -16 | . | .
CCCC(=O)N/C(N)=N/c1nc(C)c2cc(C)ccc2n1 | -1 | -2 | 1 | 2 | 0 | 4
CC(=O)Nc1nc(CC(C)C)cc(-c2ccco2)c1C#N | . | . | 48* | . | 3 | -5
SMILES | ERAP1 HTS inh | MLL AF4-AF9 inh | GSIS activator | RAD52 inh | PGC1a acetyl inh | RAD54 branch
O=C(NCCCn1ccnc1)C1CC(c2ccccc2Cl)=NO1 (stereo not drawn) | -1 | 28* | 10 | -4 | 2 | -4
Cc1cccc(-c2ccc([C@@H]3[C@@H](CO)N4CCCCN(C(=O)c5cccnc5)C[C@@H]34)cc2)c1 | 1 | -5 | -1 | 7 | -2 | 4
CN1C(=O)c2cc(NC(=O)Nc3ccc(Cl)cc3)ccc2OC[C@@H]2O[C@H](CC(=O)NCCN3CCCCC3)CC[C@@H]21 | -1 | 7 | 6 | 54* | -11 | 18
COC(=O)CCCCC1SCC2NC(=O)NC21 (stereo not drawn) | -3 | 8 | 2 | -29 | 5 | .
COCCCNC(=O)C(=O)NCC(c1ccco1)N1CCN(c2ccc(OC)cc2)CC1 (stereo not drawn) | 1 | 0 | 50* | -2 | 2 | -19
CCOC(=O)c1c(NC(=O)c2ccoc2C)sc(C(=O)N(C)C)c1C | . | . | 47* | . | -4 | -3
Nc1c(C(=O)N2CCCCC2)sc2nc3c(cc12)CCCC3 | -2 | 3 | -8 | 0 | . | -25
C[C@@H]1CN([C@H](C)CO)C(=O)c2cc(NC(=O)Cc3ccccc3)ccc2O[C@@H](C)CCCCO[C@@H]1CN(C)S(=O)(=O)c1ccccc1 | -1 | -2 | -6 | -32 | -3 | 7
Oc1cc2c(cc1C(c1ccc(Cl)c(Cl)c1)N1CCCC1)OCO2 (stereo not drawn) | -1 | 27* | 4 | -6 | . | .
C[C@@H]1CN([C@@H](C)CO)C(=O)c2cccc(NS(=O)(=O)c3ccc(F)cc3)c2O[C@@H]1CN(C)Cc1ccc(Oc2ccccc2)cc1 | . | . | -18 | . | -9 | .
CCc1nnc(NC(=O)CSc2nnc(-c3ccccc3NC(=O)c3ccccc3)o2)s1 | . | . | 52* | . | 2 | -2
CCOC(=O)C1=C(C)Nc2nc3ccccc3n2C1c1ccc(O)cc1 (stereo not drawn) | 0 | -6 | 11 | -9 | -4 | -5
CN(C)CC#Cc1ccc([C@H]2[C@@H](CO)N3CCCCN(CC4CC4)C[C@@H]23)cc1 | 0 | 18 | 15 | 61* | -2 | -9
C[C@@H]1CCCCO[C@H](CN(C)C(=O)c2ccncc2)[C@@H](C)CN([C@H](C)CO)C(=O)c2cc(NC(=O)C3CCCCC3)ccc2O1 | . | . | 19 | . | 5 | .
